Screens (PubChem BioAssay)
Sampled rows, rich in hits. Any-hit rate of the full collection: about 0.9%.
Resorufin autofl – compounds fluorescent in resorufin spectral region; Compound fluorescence, resorufin region 547/598 nm, buffer; stronger effect = higher value; max dye-equivalent concentration, M; 0.04% of 59,000 active; AID 588
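Compounds in 100 mM Tris buffer, pH 8.0, incubated 15 min at room temperature, then read with 547 nm excitation and 598 nm emission filters. Fluorescence was converted to dye-equivalent concentration using an on-plate six-point resorufin standard curve.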
Fluorescein autfl – compound fluoresces in the fluorescein spectral region; max fluorescein-equivalent concentration, M; 0.91% of 59,000 active; Compound autofluorescence, 480/540 nm, fluorescein-equivalent; stronger effect = higher value; AID 593; in the data active = max fluorescein-equivalent concentration above about 10 nM; inconclusive = between about 1.1 nM and that limit
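Each compound is tested across a concentration series in 100 mM Tris buffer at pH 8.0. After 15 min at room temperature, plates are imaged with 480 nm excitation and 540 nm emission filters, and intensities are converted to fluorescein-equivalent values.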
A488 fluor – A488 region autofluorescence; compound autofluorescence, A488 spectral region, dye equivalency; Compound Type: qHTS ECL - MLSMR; max dye equivalency, M; 0.1% of 59,000 active; AID 591
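Intrinsic compound fluorescence is measured in 100 mM Tris buffer at pH 8.0 following 15 min incubation at room temperature. Intensities at 480 nm excitation/540 nm emission are calibrated to an on-plate A488 concentration series, giving dye-equivalent concentrations.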
Texas Red fluor – compounds fluorescent in Texas Red spectral region; Compound fluorescence, Texas Red channel, 547/618 nm; stronger effect = higher value; max dye-equivalent concentration, M; 0.06% of 59,000 active; in the data active = max dye-equivalent concentration above about 10 nM; inconclusive = between about 1.1 nM and that limit
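Fluorescence at ex 547/em 618 nm, normalized against an on-plate Texas Red standard series to give dye-equivalent concentration per compound concentration. Buffer 100 mM Tris, pH 8.0; 15 min RT incubation before CCD imaging.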
A647 autofl – A647 region autofluorescence. Compound fluorescence, A647 channel (570/671 nm), Tris buffer. max dye-equivalent concentration, M. 59,000 tested, under 10 active. AID 592
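Spectral profiling of library compounds in pH 8.0 Tris: 15 min room-temperature incubation, single ex/em pair (570/671 nm), response normalized to Alexa 647 equivalents.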
Rhodamine autofl – compound autofluorescence in rhodamine spectral region | Rhodamine-region fluorescence, 547/598 nm, Tris buffer; stronger effect = higher value | max dye-equivalent concentration, M | 0.05% of 59,000 active; in the data active = max dye-equivalent concentration above about 11 nM; inconclusive = between about 1.1 nM and that limit
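qHTS spectral profiling of compounds without any target or enzyme present, in pH 8.0 Tris buffer; plates were read after a 15-minute room-temperature incubation using the rhodamine-region filter set.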
Each line names hits and unclear results; the compound was inactive in the other large screens. Unless noted, no rule for the calls is given here.

CCCCCCCCCCCCCCCCCC(=O)NC[C@@H](COP(=O)([O-])OCC[N+](C)(C)C)OCC	Texas Red fluor inconclusive
COc1ccc(-c2coc3ccc(O[C@@H]4O[C@@H](COC(C)=O)[C@@H](OC(C)=O)[C@@H](OC(C)=O)[C@H]4OC(C)=O)c(OC(C)=O)c3c2=O)cc1	none
O=C(CC1NC(=O)NC1=O)Nc1cccc2ccccc12 (stereo not drawn)	Fluorescein autfl 4.28e-08M, A488 fluor inconclusive
CCOc1ccccc1-n1c(SCC(N)=O)nnc1-c1cccnc1	none
CC1=CC(=O)CC(C)(C)[C@@]1(O)/C=C\C(C)=C\C(=O)O	Fluorescein autfl inconclusive
CCOC(=O)c1n[nH]c2ccccc12	Fluorescein autfl inconclusive
CCOC(=O)N1CC=C2C(C#N)=C(N)C(C#N)(C#N)[C@H](c3ccc(OC(C)C)c(OCC)c3)[C@H]2C1	none
O=C1c2ccccc2-c2onc3ccc(NCCCn4ccnc4)c1c23	Resorufin autofl 6.55e-07M, Fluorescein autfl 4.57e-06M, A488 fluor 2.61e-07M, Texas Red fluor 1.38e-07M, Rhodamine autofl 6.22e-07M
Cc1cc(C)c(/C=C2/C(=O)Nc3ccccc32)[nH]1	Fluorescein autfl 2.31e-08M, Rhodamine autofl inconclusive
CCC1(C)Cc2c(C#N)c(N)sc(=S)c2CO1 (stereo not drawn)	Fluorescein autfl 1.03e-08M
O=C(c1ccc(N2C(=O)C3CC=C(Cl)CC3C2=O)cc1)N1CCCCC1 (stereo not drawn)	none
CCN1C(=S)SC(=O)C1=C1C=C(C)N(CCOC)C(C)=C1	Fluorescein autfl 1.1e-08M
CC(=Nc1ccc(O)cc1)c1sc2ccccc2c1O	Fluorescein autfl 1e-07M, A488 fluor inconclusive, Texas Red fluor inconclusive
Nc1ncnc2c1nc(Br)n2[C@@H]1O[C@H]2COP(=O)(O)O[C@@H]2[C@H]1O	none
Nc1nc(N)c(N=Nc2ccc(C(=O)O)c(O)c2)c(N)n1	Fluorescein autfl 1.4e-08M
CCCOc1ccc(N)cc1N	Fluorescein autfl 1.86e-08M
CN1CCC2(CC1)C1CN(C)CC=C1C(C#N)=C(N)C2(C#N)C#N (stereo not drawn)	Fluorescein autfl 5.96e-08M, A488 fluor inconclusive
CCOC(=O)C1CCCN(c2nc3ccccc3nc2C(C#N)C(=O)OCC)C1 (stereo not drawn)	Fluorescein autfl 1.09e-08M
C=CCOc1cccc(C2C(C(=O)c3ccc(C)o3)=C(O)C(=O)N2c2nccs2)c1 (stereo not drawn)	Fluorescein autfl 3.6e-08M, A488 fluor inconclusive
CC[C@]1(O)C[C@H]2CN(CCc3c([nH]c4ccccc34)[C@](C(=O)OC)(c3cc4c(cc3OC)N(C=O)[C@H]3[C@@](O)(C(=O)OC)[C@H](OC(C)=O)[C@@]5(CC)C=CCN6CC[C@]43[C@H]65)C2)C1	Fluorescein autfl inconclusive
Cc1ccc(/C=c2\sc3nc(-c4ccco4)nn3c2=O)o1	Fluorescein autfl 1.5e-08M
NCCNC(=S)S	none
COc1cc(/C=C\C(=O)N2CCCCC2=O)cc(OC)c1OC	none
CCN1C(=S)SC(=O)C1=C1C=C(C)N(CCO)C(C)=C1	Fluorescein autfl inconclusive
Cn1c(=O)c2c(nc(/C=C\c3cccc(Cl)c3)n2C)n(C)c1=O	none
C=C[C@@](C)(O)CC[C@H]1[C@]2(C)CCCC(C)(C)[C@H]2CC[C@]1(C)O	Fluorescein autfl inconclusive
CCOC(=O)Nc1cc(C)ccc1OC	Texas Red fluor inconclusive
NC(=O)N1c2ccccc2C=Cc2ccccc21	Fluorescein autfl inconclusive
CN1CCc2c(sc3c2C(=O)NC(c2ccco2)N3)C1 (stereo not drawn)	Fluorescein autfl 1.3e-08M
COCCNC(=O)C(C#N)c1nc2ccccc2nc1N1CCCCCC1 (stereo not drawn)	Fluorescein autfl inconclusive
O=C1NC(=O)C(c2ccccc2)(c2ccccc2)N1	Fluorescein autfl inconclusive
